Screening results from PubChem BioAssay.
AMA1-RON2 inh: qHTS for Inhibitors of AMA1-RON; Towards Development of Antimalarial Drug Lead: Primary Screen; Plasmodium falciparum AMA1 (3D7) - RON2 peptide interaction; AlphaScreen AMA1-biotinylated RON2 peptide binding; Potency, µM (top dose mostly 58.2 µM), for the others: at the highest dose activity change, negative = inhibition, most hits filed as inhibitors; 360,000 compounds, 0.2% hits;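 note: 0% = vehicle wells and -100% = peptide control; nearly all actives have a fitted effect of over 45% in size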
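AMA1 (3D7) with his tag at 25 nM final met compounds first, then biotinylated RON2 peptide at 25 nM; detection used donor plus acceptor beads, 10 µg/mL apiece, read by AlphaScreen after 30 min at room temperature.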
Pf growth 96h: Primary qHTS for delayed death inhibitors of the malarial parasite plastid, 96 hour incubation; 320,000 compounds, 6.9% hits; Potency, µM (top dose mostly 28.7 µM), inactives show at the highest dose activity change, negative = inhibition, most hits filed as inhibitors; P. falciparum luciferase reporter growth, 96 h; AID 504834, 2011
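Erythrocytes infected with luciferase-expressing P. falciparum were dispensed at 2% hematocrit and 0.05% parasitemia (final), then incubated with compounds 96 hours at 37 C in 5% CO2. Luminescence after detection reagent addition reported growth.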
Pf growth 48h: Primary qHTS for delayed death inhibitors of the malarial parasite plastid, 48 hour incubation; P. falciparum luciferase growth in erythrocytes, 48 h; AID 504832, 2011; Potency, µM (highest dose often 28.7 µM), for the others: at the highest dose activity change, negative = inhibition, hits mostly inhibitors; 310,000 compounds, 5.9% hits
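A one-generation exposure of luciferase-tagged malaria parasites in RPMI 1640/Albumax erythrocyte culture, 37 C and 5% CO2. Inhibition is inferred from decreased luminescence after adding detection reagent.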
HCV inhibitor: qHTS Assay for Inhibitors of Hepatitis C Virus (HCV); Huh7.5.1 HCVcc-Cre infection, luciferase reporter, 44 h; Potency, µM (titrated, usually from 41.8 µM), for inactives: at the top dose activity change, negative = inhibition, usual class: inhibitors; 340,000 compounds, 3.4% hits; AID 651820, 2012
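Luciferase read-out (15 sec integration) after a 15 min room-temperature substrate step quantifies HCVcc-Cre infection. Cells, 1,000 per well, had compound added 4 h post-plating, then virus at ~0.5 moi, and were cultured 44 h.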
* hit, by the source's call; ? = inconclusive; · = no result given; [ ] = dose if it differs, or a comment. Sampled rows, rich in hits. Any-hit rate of the full collection: about 11%. Calls come from the whole dose curve; as a rule, active = well fitted curve in the direction sought with a large enough effect; inconclusive = small, poorly fitted or top-dose-only effect, or another doubt; inactive = no such curve, though single readings can be large; an effect the other way counts as inactive or inconclusive. Unless noted, % is set by controls: 0 for no effect and ±100 for the full control effect; potency is the fitted concentration of half-maximal effect.

SMILES	AMA1-RON2 inh	Pf growth 96h	Pf growth 48h	HCV inhibitor
O=C(Nc1ccc(NC(=O)c2cccs2)cc1)c1cccs1	0%	13%	59%	9%
O=C(c1ccccc1S(=O)(=O)NCc1ccccc1)N1CCCC1	-2%	15µM*	·	6%
COc1ccc(S(=O)(=O)N2CCCC2CNC(=O)C(=O)NCc2ccccc2Cl)cc1 (stereo not given)	-6%	9.3µM*	?	?
Cc1ccc(-n2c(SCC(=O)N(C)C3CCS(=O)(=O)C3)nc3ccccc3c2=O)cc1 (stereo not given)	3%	?	-5%	9%
Nc1ccc([As](=O)(O)O)cc1	-5%	8.3µM*	15µM*	14%[8.37 µM]
CCC(CC)n1c(C)cc(=O)n1C(CC)CC	28%	·	·	34%
COc1ccc(-c2cccc(NC(=O)c3cccs3)c2)nn1	7%	7.4µM*	9.3µM*	3.5µM*
COc1cc(C2C(C#N)=C(N)Oc3c2ccc2ccccc32)ccc1OCC(=O)Nc1cccc(C)c1 (stereo not given)	3%	20%	12µM*	?
N#CC1(NC(=O)CSc2nc3ccc([N+](=O)[O-])cc3s2)CCCCC1	-22%	?	5.2µM*	?
Cc1ccc(S(=O)(=O)NCc2cn3ccccc3n2)c(C)c1	0%	0%	5%	3%
COc1ccc(C(=O)/C=C/c2ccc(OC)c(Cn3nnc4ccccc43)c2)cc1	-17%	0.1µM*	?	-25%
OC1C2(Cc3ccccc3)CN3CCN(C2)CC1(Cc1ccccc1)C3 (stereo not given)	-6%	0.93µM*	?	15%
COc1cccc(CN(Cc2ccccc2F)S(=O)(=O)c2ccc(S(=O)(=O)NCc3ccccc3)cc2)c1	1%	?	?	14%
CC(C)OC(=O)C1C2C=CC3(CN(C(C)c4ccc(Br)cc4)C(=O)C13)O2 (stereo not given)	0%	10µM*	·	4%
CCOC(=O)C1(CCc2ccccc2)CCN(Cc2ccc(OC)cc2)CC1	-9%	?	?	19%
Nc1nnc(SCc2cn3cc(Cl)ccc3n2)s1	6%	111%	125%	11%
CC(=O)C1=NN(c2ccc(Cl)cc2)C(c2ccc3c(c2)OCO3)N(C(C)=O)N1C (stereo not given)	-14%	12µM*	12µM*	?
CC1Sc2ccc(C(=O)N(CCc3ccccc3)Cc3ccccc3)cc2NC1=O (stereo not given)	-1%	·	·	·
Cc1c(C(=O)N/N=C/c2ccncc2)nnn1-c1nonc1N	32%	11%	13%	3%
Cc1cc(C)n(CCO)c(=O)n1	0%	2.3µM*	9%	10%
CCOC(=O)N1CCN(C(=O)C2CCN(Cc3cccc(OCc4ccccc4)c3)CC2)CC1	-11%	4.7µM*	5%	-25%
Cc1ccc(NC(=O)CSc2nnc(CNC(=O)c3ccco3)n2C)cc1C	5%	13µM*	-8%	-23%[8.37 µM]
CN(CCOc1ccccc1)CC(O)COc1ccccc1 (stereo not given)	-5%	29%	13%	3%
CC(C)(C)OC(=O)N1CCC(C(=O)Nc2cccc(C(=O)NCCCc3ccccc3)c2)CC1	-8%	·	·	4µM*
COc1ccc(CCNC(=O)c2cc3ccc(Cl)cc3nc2N)cc1	10%	·	·	·
SMILES	AMA1-RON2 inh	Pf growth 96h	Pf growth 48h	HCV inhibitor
O=C1c2cccc3cccc(c23)C(=O)N1Cc1ccccn1	5%	·	·	·
Cc1ccc(C)c(SCc2noc(C(=O)NCC3CCCO3)c2C(=O)O)c1 (stereo not given)	-2%	47%	37%	48%
Cn1c(=O)c([N+](=O)[O-])c(NCc2ccc3c(c2)OCO3)c2ccccc21	-10%	3%	51%	-30%
CCOC(=O)c1c(S(=O)(=O)Nc2ccc(C)cn2)c(C)n(C)c1C	12%	10µM*	17%	8%
O=C(O)c1ccc(NC2=C(Cl)C(=O)c3ccccc3C2=O)cc1	-5%	?	?	?
Cc1ccc(NC(=O)C2CCCN2C(=O)OC(C)(C)C)cc1C (stereo not given)	-3%	?	?	-2%
Cn1c(Cn2c(=O)sc3ccccc32)nnc1SCC(=O)Nc1cccc(Cl)c1	1%	?	-7%	-8%
Cc1cc(C(=O)Nc2nc3c(s2)CCCC3)cs1	12%	-14%	-38%	13µM*
COc1cc([C@@H]2CC=C(C(=O)O)[C@H](c3ccc(C)cc3)N2S(=O)(=O)c2ccc(C)cc2)cc(OC)c1OC	-9%	·	·	15%
CCCc1nn(C)c2c(=O)[nH]c(-c3cc(S(=O)(=O)N4CCN(C)CC4)ccc3OCC)nc12	-11%	?	?	-10%
CC(C)(C)c1ccc(C(=O)NNc2cc(N3CCOCC3)nc(N3CCOCC3)n2)cc1	12%	-20%	12µM*	?
Oc1ccc(C[C@H]2CN([C@@H](Cc3ccccc3)CN3CCC[C@@H]3CN3C(=S)NC[C@@H]3Cc3ccccc3)C(=S)N2CC2CCCCC2)cc1	14%	·	·	·
COc1ccccc1NC(=O)CSc1ccc(-c2ccc(-n3cccn3)cc2)nn1	-1%	?	?	?
O=C1OCCN1C(=O)[C@H]1[C@H](c2ccccc2)C(c2ccccc2)=NN1c1ccc(Br)cc1	50%	·	·	-23%
O=C(Cn1cnc2ccccc2c1=O)Nc1ccc2c(c1)OCCO2	-3%	-13%	99%	13%
CCOC(=O)CC(=O)CSc1ccc2nnc(-c3cccc(F)c3)n2n1	8%	7%	7.4µM*	?
Cc1cc(NC(=O)c2cc3cccc([N+](=O)[O-])c3[nH]2)ccc1F	-1%	?	?	11µM*
O=C(N/N=C/c1cc([N+](=O)[O-])ccc1O)NC12CC3CC(CC(C3)C1)C2	71%	3.3µM*	-67%	7%
Cc1ccc([N+](=O)[O-])cc1S(=O)(=O)N1CCN(C)CC1	12%	-3%	21%	20%
CCOc1ccc(CCNC(=O)CS(=O)(=O)Cc2nc(-c3ccccc3F)oc2C)cc1	2%	?	-19%	10µM*
CCCCn1c(SCC2CCCCO2)nc2cc(S(N)(=O)=O)ccc21 (stereo not given)	16%	?	-20%	-19%
CCN(CC)C(=O)COc1ccc(/C(C)=N/Nc2ncc(Cl)cc2Cl)cc1	39%	22%	-15%	11µM*
COc1ccccc1OCC(=O)NCCSCc1ccccc1Cl	1%	22%	?	10%
